This is a sample that favours compounds with a hit; in the whole collection about 8.3% have one here.
VP16 counter: inhibits Gal4-VP16 luciferase reporter, ROR gamma counter-screen | Drosophila S2 Gal4-VP16 UAS-luciferase, luminescence, 20 h | Potency, µM (doses to about 53.6 µM), for inactives: at the highest dose activity, negative = inhibition, actives largely listed as inhibitors | 310,000 compounds, 3.5% hits;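 further: Gal4-VP16 expression switched on by copper sulfate through the metallothionein promoter; potency means the concentration at half of the fitted maximal effect; on the % scale 0 is the no-effect control and ±100 the full control effect; nearly all actives have a fitted effect of over 50% in size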
SW480 rerep: DNA re-replication induction in SW480 cells | 340,000 compounds, 1.8% hits | AID 624297 | Potency, µM (doses to about 46.1 µM), inactives show top-dose re-replication activation, usual class: activators | SW480 DNA re-replication, Hoechst DNA content imaging, 48 h; further: potency means the concentration at half of the fitted maximal effect; % of control where 0% means no effect; nearly all actives have a fitted effect of over 55% in size
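Hoechst fluorescence of nuclei (405 nm excitation, 500-530 nm emission) measured by plate-scanning imager after 48 hr compound exposure at 37 C; re-replication scored as increased number of nuclei with elevated intensity.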
MCF10A rerep: DNA re-replication induction in MCF 10a cells; Potency, µM (doses to about 46.1 µM), for the others: at the top dose activity, positive = re-replication, actives largely listed as activators; MCF 10A DNA re-replication, Hoechst nuclear intensity, 48 h; 350,000 compounds, 2.9% hits; further: potency means the concentration at half of the fitted maximal effect; % of control where 0% means no effect; nearly all actives have a fitted effect of over 50% in size
RORg inh: blocks mouse ROR gamma transcriptional activity | 310,000 compounds, 5.4% hits | Drosophila S2 Gal4-RORgamma UAS-luciferase reporter, 20 h | Potency, µM (doses to about 53.6 µM), for inactives: top-dose activity change, negative = inhibition, most hits filed as inhibitors; further: potency means the concentration at half of the fitted maximal effect; on the % scale 0 is the no-effect control and ±100 the full control effect; nearly all actives have a fitted effect of over 60% in size
Target sequence (P51450 whole entry, looked up, the tested form may be a part): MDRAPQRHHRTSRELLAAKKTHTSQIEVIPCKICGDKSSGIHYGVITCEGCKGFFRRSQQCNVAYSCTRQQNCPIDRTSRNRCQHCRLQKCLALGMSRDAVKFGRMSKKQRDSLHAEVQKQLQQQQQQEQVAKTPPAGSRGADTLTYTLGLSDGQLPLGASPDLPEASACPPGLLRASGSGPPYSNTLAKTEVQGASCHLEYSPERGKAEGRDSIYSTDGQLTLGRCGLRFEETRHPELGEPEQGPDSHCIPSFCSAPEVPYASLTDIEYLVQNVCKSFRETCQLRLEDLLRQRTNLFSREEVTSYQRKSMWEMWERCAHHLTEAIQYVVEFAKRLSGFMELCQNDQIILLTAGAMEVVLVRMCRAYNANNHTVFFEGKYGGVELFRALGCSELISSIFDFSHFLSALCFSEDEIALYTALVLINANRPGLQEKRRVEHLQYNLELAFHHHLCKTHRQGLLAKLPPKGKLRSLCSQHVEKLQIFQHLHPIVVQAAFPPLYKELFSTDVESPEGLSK
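Compounds are pin-transferred onto Drosophila Schneider cells expressing a copper-inducible Gal4–ROR gamma transactivation domain fusion. After 1 hr, copper sulfate is added to 700 uM final; luciferase is read 20 hr later.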
BCR signal inh: chronic active BCR signaling inhibition | ABC-DLBCL IkBa-CBG/CBR reporter, luminescence ratio, 4 h | Potency, µM (series often up to 46.1 µM), for the others: at the top dose activity change, negative = inhibition, hits mostly inhibitors | 340,000 compounds, 0.05% hits | AID 493014; active means well fitted inhibition curve with a large enough effect in the signal ratio, with a control signal flat, not every such curve was filed as active; inconclusive means small, poorly fitted or top-dose-only effect, or effect the other way, or a change in a side signal; the % refers to the signal ratio;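 further: potency means the concentration at half of the fitted maximal effect; plate controls were basal doxycycline-induced cells for no effect and cells given 10 µM MG132 for full effect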
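Compounds up to 46 uM were incubated four hours with TMD8 cells whose green CBG68 luciferase is fused to IkappaBalpha; red CBR luminescence normalised the signal, and concentration-effect curves were fitted to fusion, red and ratio data.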
Giardia killer: Giardia lamblia killing; Giardia lamblia trophozoite viability; activity change, % at 7.66 µM, hits read low; 340,000 compounds, 0.15% hits; in the data active means activity change below about -80%; inconclusive means between about -30% and that limit;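 further: parasites exposed to compound for two days anaerobically before the ATP read; on the % scale 0 is the no-effect control and ±100 the full control effect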
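Each well holds 100 Giardia trophozoites and compound. After two days (48 hrs) at 37 deg C in anaerobic conditions, ATP is quantified by luminescence.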
* marks the source's active call; other numbers are inactive results; ? = inconclusive; nt = no result given; [ ] = dose if it differs, or a comment. Unless noted, the call rests on the fitted dose curve; in most records, active means well fitted curve in the direction sought with a large enough effect; inconclusive means small, poorly fitted or top-dose-only effect, or another doubt; inactive means no such curve, though single readings can be large; an effect the other way counts as inactive or inconclusive.

SMILES	VP16 counter	SW480 rerep	MCF10A rerep	RORg inh	BCR signal inh	Giardia killer
Cc1ccc(S(=O)(=O)NCCNC(=O)c2ccccc2)cc1	1%	-2%	-3%	4%	?	-7
C=CS(=O)(=O)c1ccc(Oc2ccc(S(=O)(=O)C=C)cc2)cc1	2.2µM*	?	3.3µM*	3.2µM*	?	2
Cc1nnc(N/N=C/c2ccccc2F)n1N	?	-10%	8%	-36%	?	5
O=C(Nc1ccccn1)c1cc2cc([N+](=O)[O-])ccc2s1	2%	18%	-2%	?	?	-27
COc1ccc(Cl)cc1C(=O)Nc1nc(C)cc(C)n1	-17%	-12%	-9%	-27%[1.91 µM]	-1%	-13
CCc1cc2c(nc1CC)CCN(CC/C(C)=N/O[C@@H]1O[C@H](COC(C)=O)[C@H](OC(C)=O)[C@H](OC(C)=O)[C@H]1OC(C)=O)C2	-11%[10 µM]	nt	nt	20%[10 µM]	nt	nt
COc1ccc(-n2nc3c(N4CCCC(C(=O)NCc5ccc(C)cc5)C4)nnc(C)c3c2C)cc1 (stereo not drawn)	nt	nt	nt	nt	0%	nt
CCC(=O)NC(=S)Nc1c(C)cc(Br)cc1C	7.1µM*	?	5%	3.2µM*	2%	-1
S=c1[nH]nc(Cc2noc3ccccc23)n1-c1ccccc1	-6%	-4%	-4%	10µM*	-12%	-24
O=C(/C=C\c1ccccc1)c1ccccc1O	26%[10 µM]	nt	nt	17%[10 µM]	nt	nt
CC(C)c1ccccc1OCC(=O)Nc1ccccc1C(=O)N1CCOCC1	-2%	0%	-2%	4%	-1%	5
CC1=CC(C)(C)N(C(=O)CN2C(=O)CCC2=O)c2ccccc21	4%	-5%	0%	14%	?	-12
O=C1CSC(c2cccnc2)N1CCc1ccccn1 (stereo not drawn)	11µM*	-12%	-1%	?	?	-22
O=C(c1ccc2c(=O)n(-c3ccccc3)c(=S)[nH]c2c1)N1CCCCC1	3.2µM*	-3%	?	8.9µM*	8%	16
CCOC(=O)c1ccc(NC(=S)N(CCN2CCCCCC2)Cc2cccs2)cc1	?	?	?	13µM*	0%	-21
CC1CCCN(C(=O)c2ccc3c(=O)n(C4CCCC4)c(=S)[nH]c3c2)C1 (stereo not drawn)	-14%[10 µM]	-4%	?	10%	?	-10
Cc1ccc(C)c(N2CCN(CCCNC(=O)Cn3cc4c(n3)CCCCC4)CC2)c1	20µM*	13%	?	13µM*	?	3
Nc1c(C(=O)O)sc2nc3c(cc12)CCCC3	-9%	-10%	0%	-22%	1%	6
Fc1ccccc1N1CCN(Cc2cc(-c3ccccc3)on2)CC1	-7%	5%	0%	-35%	?	3
CCOC(=O)Nc1ccc([N+](=O)[O-])cc1OC	nt	-3%	1%	nt	nt	4
CCCN1CNC(=S)N(Cc2ccccc2)C1	7.1µM*	-1%	2%	5.6µM*	3%	3
CCc1ccc(OCCn2ccnc2)cc1	-7%	-2%	0%	-12%	2%	9
CCOc1cccc(/C=N/NC(=O)C2CCCC2)c1O	5%	5.8µM*	9%	2%	4%	6
COc1ccc(-c2cc(C(=O)N/N=C/c3sccc3C)c3ccccc3n2)c(OC)c1	?	?	?	4.5µM*	-28%	-27
Cc1ccccc1OCC(=O)Nc1ccc(N2CCN(C)CC2)c(Cl)c1	-4%	?	15µM*	-23%	0%	-3
SMILES	VP16 counter	SW480 rerep	MCF10A rerep	RORg inh	BCR signal inh	Giardia killer
Cc1ccsc1C=Nc1ccc(O)cc1	?	?	?	10µM*	?	-5
CC(=O)Nc1ccc(Nc2cc(C(C)C)nc3c(-c4ccccc4)c(C)nn23)cc1	?	?	?	?	?	-5
COc1ccc(N2CCN(C(=O)CCC(=O)N3Cc4ccccc4Oc4ncccc43)CC2)cc1	-2%	-1%	-14%	-5%	1%	-15
COc1ccc(-c2cc3nc(C)cc(N)n3n2)cc1	10µM*	-7%	2%	11µM*	?	?
CCNC(=S)Nc1nc2c(cc1C(=O)OCC)CCCC2	1.8µM*	2%	-2%	0.56µM*	?	6
CC(=O)Nc1ccc(NC(=O)c2nc(S(=O)(=O)Cc3cccc(C)c3)ncc2Cl)cc1	5µM*	?	18%	6.3µM*	?	-12
O=C(COC(=O)c1c(F)cccc1F)Nc1ccccc1OC(F)F	11%	1%	-4%	-8%	4%	-4
CC(C)c1cc(C(=O)NC2CCCc3c2cnn3-c2ccccc2F)no1 (stereo not drawn)	11µM*	2%	-1%	-29%	6%	5
CC(C)c1cc(C(=O)N/N=C/C=C/c2ccccc2)n[nH]1	20µM*	-3%	-3%	?	?	-25
O=C(NNC(=O)c1cc2ccccc2cc1O)c1cccs1	?	?	-1%	20µM*	?	6
O=c1c2c(nc3cc(-c4ccc(Br)cc4)[nH]n13)CCCC2	-11%	9%	?	-6%	1%	0
COc1cc(/C=N/NC(=O)c2cc(-c3ccccc3)nc3ccccc23)ccc1O	-9%	0%	16%	-17%	?	-13
Cc1ccc(Nc2ccc(N3CCN(C(=O)c4ccc([N+](=O)[O-])cc4)CC3)nn2)cc1	nt	nt	nt	nt	-1%	nt
CC(C)c1ccc(C2c3[nH]c4ccccc4c3C[C@H]3C(=O)N(c4ccccc4C(=O)N4CCC[C@H]4C(=O)O)C(=O)N23)cc1 (stereo partly drawn)	-5%	5%	-10%	?	?	14
C=CC(=O)N1C/C(=C/c2ccc(F)cc2)C(=O)/C(=C\c2ccc(F)cc2)C1	nt	1.2µM*	?	nt	nt	5
Cn1nnnc1Sc1ncnc2scc(Br)c12	nt	4.6µM*	3.7µM*	nt	?	-4
Cc1nnc(NC(=O)c2ccc3ccccc3c2)o1	0.32µM*	?	17%	0.11µM*	?	3
O=[N+]([O-])c1ccc(NC(=S)NCc2ccc(F)cc2)cc1	?	?	16µM*	?	?	-11
COc1ccc(C(=O)CC(=O)C(=O)Nc2cccc([N+](=O)[O-])c2C)cc1	?	?	?	10µM*	-1%	-11
CN1CCN(S(=O)(=O)c2ccc(N3CCN(S(=O)(=O)/C=C/c4ccccc4)CC3)nc2)CC1	-19%	?	7.3µM*	-19%	2%	14
CC1CCCCC12NC(=O)N(CC(=O)Nc1nccs1)C2=O (stereo not drawn)	nt	0%	-40%	nt	?	4

Screening data: PubChem BioAssay, National Center for Advancing Translational Sciences (NCATS)
